Consider ten compounds from PubChem BioAssay (Tox21).

Assay [1] is described as follows: Caspase-3/7 induction in HepG2 cells by small molecules, qHTS assay (AID 1346978). For caspase activation: % is set by controls: 0 for no effect and ±100 for the full control effect. Note: nearly all actives have a fitted effect of over 15% in size. Note: potency is the fitted concentration of half-maximal effect. Put shortly:
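Wild-type HepG2 cells (2,000/well) were settled 5 h at 37 C, 5% CO2, then exposed to compounds in DMSO for 17 h. Caspase-3/7 activity was read by luminescence 30 min after adding Caspase-Glo 3/7 reagent at room temperature.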

Assay [2] in a line: Caspase-3/7 induction in CHO-K1 cells by small molecules, qHTS cell viability counter screen (AID 1346979). Note: nearly all actives have a fitted effect of over 35% in size. Note: potency is the fitted concentration of half-maximal effect. Put shortly:
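Wild-type CHO-K1 cells (1,500/well) treated with compound after 5 h plating; after 16 h at 37C, viability read as CellTiter-Fluor fluorescence following 1 h reagent incubation, in the same wells as the caspase read.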

Assay [3] in a line: Caspase-3/7 induction in CHO-K1 cells by small molecules, qHTS assay (AID 1346980). For caspase-3/7 activation: % is set by controls: 0 for no effect and ±100 for the full control effect. Note: nearly all actives have a fitted effect of over 15% in size. Note: potency is the fitted concentration of half-maximal effect. Put shortly: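 Wild-type cells were seeded at 1,500 per well and settled 5 hr at 37 C, 5% CO2, then exposed to DMSO-dissolved compounds for 17 hr. Caspase-Glo 3/7 reagent was added, and luminescence was read after 30min at room temperature.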
Assay [4] in a line: Caspase-3/7 induction in HepG2 cells by small molecules, qHTS cell viability counter screen (AID 1346981). Note: nearly all actives have a fitted effect of over 30% in size. Note: potency is the fitted concentration of half-maximal effect. Put shortly: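 Steps: seed 2,000 HepG2 cells per well; incubate 5 hr at 37 C; pin-add compounds in DMSO; incubate 16 hr; add CellTiter-Fluor; after 1 hr at 37 C and 5% CO2, read fluorescence.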
For assay [5], the target named is Nuclear receptor subfamily 1 group I member 2 (Homo sapiens) (UniProt O75469). In words: Human pregnane X receptor (PXR) small molecule agonists, qHTS assay (AID 1346982). Note: nearly all actives have a fitted effect of over 35% in size. Note: potency is the fitted concentration of half-maximal effect. The method, boiled down: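 Agonist mode qHTS: PXR-Luc HepG2 cells plated 5 hr before DMSO-dissolved compounds were pinned in, cultured 24 hr at 37 C, 5% CO2; ONE-Glo luminescence readout.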
Assay [6] concerns the target Cytochrome P450 2D6 (Homo sapiens) (UniProt P10635). Nature of the assay: Cytochrome P450 Family 2 Subfamily D Member 6 (CYP2D6) small molecule antagonists: luciferase reporter qHTS assay (AID 1671196). Note: nearly all actives have a fitted effect of over 50% in size. Note: potency is the fitted concentration of half-maximal effect. Put shortly:
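P450-Glo format: CYP2D6 converts a proluciferin substrate to luciferin in an NADPH-driven reaction lasting 1 h at room temperature. Light output, proportional to CYP2D6 activity, reflects interference by test chemicals.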

Assay [7] has as its target Cytochrome P450 2C19 (Homo sapiens) (UniProt P33261). Nature of the assay: Cytochrome P450 Family 2 Subfamily C Member 19 (CYP2C19) small molecule antagonists: luciferase reporter qHTS assay (AID 1671197). Note: nearly all actives have a fitted effect of over 65% in size. Note: potency is the fitted concentration of half-maximal effect. The method, boiled down: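 Luminescent readout of CYP2C19 activity: luciferin product detected 20 min after adding detection reagent. Before that, compound and enzyme-substrate mix preincubated 10 min at room temperature; NADPH-regenerating system started a 1 h, 37C reaction. Ketoconazole as positive control.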

In assay [8] the target is Cytochrome P450 2C9 (Homo sapiens) (UniProt P11712). Nature of the assay: Cytochrome P450 Family 2 Subfamily C Member 9 (CYP2C9) small molecule antagonists: luciferase reporter qHTS assay (AID 1671198). Note: nearly all actives have a fitted effect of over 50% in size. Note: potency is the fitted concentration of half-maximal effect. The method, boiled down: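 CYP2C9 activity was measured with a P450-Glo proluciferin substrate. Enzyme–substrate mix was held with compound for 10 min at room temperature, then NADPH regeneration solution was added for 1 h at 37C. Luciferin product was read as luminescence.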

For assay [9], the target named is Cytochrome P450 1A2 (Homo sapiens) (UniProt P05177). Nature of the assay: Cytochrome P450 Family 1 Subfamily A Member 2 (CYP1A2) small molecule antagonists: luciferase reporter qHTS assay (AID 1671199). For activity change, negative = inhibition: series mostly up to about 120 µM; % is set by controls: 0 for no effect and ±100 for the full control effect. Note: nearly all actives have a fitted effect of over 50% in size. Note: potency is the fitted concentration of half-maximal effect. Put shortly:
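Inhibition of CYP1A2 conversion of proluciferin to luciferin, detected by luminescence. Reaction run 1 h at room temperature with NADPH regeneration after brief compound preincubation.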

In assay [10] the target is Voltage-gated inwardly rectifying potassium channel KCNH2 (Homo sapiens) (UniProt Q12809). Nature of the assay: Human Ether-a-go-go-Related Gene (hERG) channel small molecule antagonists: fluorescence cell-based qHTS assay (AID 1671200).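 For activity change, negative = inhibition: hERG-expressing U2OS cells given a thallium stimulus after FluxOR II dye loading; series mostly up to about 77 µM; % is set by controls: 0 for no effect and ±100 for the full control effect.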 Note: nearly all actives have a fitted effect of over 50% in size. Note: potency is the fitted concentration of half-maximal effect. Put shortly: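 hERG-U2OS cells plated overnight at 37 C, loaded with FluxOR II dye 1 h at RT in dark; after 10 min, thallium stimulus added. Fluorescence (480/540 nm) read kinetically for 2 min at 1 s intervals.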

Assay [11] concerns the target Cytochrome P450 3A4 (Homo sapiens) (UniProt P08684). In words: Cytochrome P450 Family 3 Subfamily A Member 4 (CYP3A4) small molecule antagonists: luciferase reporter qHTS assay (AID 1671201). Note: nearly all actives have a fitted effect of over 50% in size. Note: potency is the fitted concentration of half-maximal effect. Put shortly:
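P450-Glo CYP3A4 luminescent assay: compounds preincubated 10 min at room temperature with enzyme and proluciferin substrate, NADPH regeneration added, 1 h room-temperature reaction, stopped with luciferin detection reagent; luminescence read after 20 min. Ketoconazole positive control.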

The target in assay [12] is Nuclear receptor subfamily 1 group I member 2 (Rattus norvegicus) (UniProt Q9R1A7). Nature of the assay: Rat pregnane X receptor (rPXR) activation by small molecules, qHTS assay (AID 1346983). Note: % is set by controls: 0 for no effect and ±100 for the full control effect; nearly all actives have a fitted effect of over 20% in size. As to conditions: rPXR luciferase reporter cells, One-Glo luminescence, 24 h; max activation: active compounds read high. The method, boiled down:
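Cell-based rPXR luciferase reporter assay, 2,000 cells per well, rested 5hr at 37 C before compound addition in DMSO, then 24 hr at 37 C. One-Glo reagent was added and luminescence read after 30 min at room temperature.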

The target of assay [13] is Nuclear receptor subfamily 1 group I member 2 (Homo sapiens) (UniProt O75469). In words: CYP3A4 induction through human pregnane X receptor (PXR) by small molecules, qHTS assay (AID 1346984). Note: potency is the fitted concentration of half-maximal effect; nearly all actives have a fitted effect of over 40% in size. Put shortly:
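Steps: seed DPX-2 cells, 5 hr at 37C; pin-transfer compounds; 24 hr at 37C; add Luciferin-IPA (3uM final), 3 hr at 37C; add One-Glo, 30 min RT; read luminescence.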

The target is the same in assay [14]. In words: Human pregnane X receptor (PXR) activation by small molecules, qHTS assay (AID 1346985). Note: potency is the fitted concentration of half-maximal effect; nearly all actives have a fitted effect of over 40% in size. Put shortly:
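DPX-2 cells (HepG2 co-transfected with a PXR response element and a CYP3A4-promoter luciferase construct) were seeded at 2,000 per well, rested 5 hr at 37C, then exposed to DMSO-dissolved compounds for 24 hr. Activation was read as luciferase luminescence.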

Values joined by “and” are separate entries in the source; they are usually repeats but may differ in a detail not shown here. Equal values may be shown once. Unmarked numbers belong to inactive results. Results filed as inconclusive are left out. Active and inactive are the calls of the source. Calls come from the whole dose curve; as a rule, active = well fitted curve in the direction sought with a large enough effect in the repeat runs; inconclusive = weak or mixed curves; inactive = no such curve, though single readings can be large; an effect the other way counts as inactive or inconclusive.

Chain of Cytochrome P450 2D6 (Homo sapiens) (P10635 whole entry, looked up): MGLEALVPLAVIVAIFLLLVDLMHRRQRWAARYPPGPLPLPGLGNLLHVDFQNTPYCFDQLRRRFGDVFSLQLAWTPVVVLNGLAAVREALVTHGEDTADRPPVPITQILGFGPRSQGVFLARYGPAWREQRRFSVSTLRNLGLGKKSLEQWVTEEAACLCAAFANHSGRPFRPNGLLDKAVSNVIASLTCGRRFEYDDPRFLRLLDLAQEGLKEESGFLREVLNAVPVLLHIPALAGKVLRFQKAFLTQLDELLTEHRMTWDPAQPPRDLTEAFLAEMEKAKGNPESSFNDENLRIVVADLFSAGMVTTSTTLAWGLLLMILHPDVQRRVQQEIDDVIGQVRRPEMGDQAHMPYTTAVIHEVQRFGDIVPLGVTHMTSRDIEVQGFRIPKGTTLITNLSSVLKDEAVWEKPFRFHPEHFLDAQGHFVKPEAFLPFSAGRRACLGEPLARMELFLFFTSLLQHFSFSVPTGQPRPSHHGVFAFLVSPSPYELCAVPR
Chain of Cytochrome P450 2C9 (Homo sapiens) (P11712 whole entry, looked up): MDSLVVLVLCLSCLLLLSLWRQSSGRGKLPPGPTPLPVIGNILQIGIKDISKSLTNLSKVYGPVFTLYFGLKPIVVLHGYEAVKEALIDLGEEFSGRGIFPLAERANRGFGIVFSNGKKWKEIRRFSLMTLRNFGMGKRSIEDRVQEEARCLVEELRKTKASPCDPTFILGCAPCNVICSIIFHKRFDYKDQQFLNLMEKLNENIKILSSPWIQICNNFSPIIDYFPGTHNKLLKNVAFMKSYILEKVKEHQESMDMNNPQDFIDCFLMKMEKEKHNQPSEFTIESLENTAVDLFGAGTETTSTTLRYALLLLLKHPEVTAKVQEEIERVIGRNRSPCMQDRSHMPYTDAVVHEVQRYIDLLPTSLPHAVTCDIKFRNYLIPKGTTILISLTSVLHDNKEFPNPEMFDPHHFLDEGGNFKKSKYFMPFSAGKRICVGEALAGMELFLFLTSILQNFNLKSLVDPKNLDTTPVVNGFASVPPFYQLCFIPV
Chain of Cytochrome P450 3A4 (Homo sapiens) (P08684 whole entry, looked up): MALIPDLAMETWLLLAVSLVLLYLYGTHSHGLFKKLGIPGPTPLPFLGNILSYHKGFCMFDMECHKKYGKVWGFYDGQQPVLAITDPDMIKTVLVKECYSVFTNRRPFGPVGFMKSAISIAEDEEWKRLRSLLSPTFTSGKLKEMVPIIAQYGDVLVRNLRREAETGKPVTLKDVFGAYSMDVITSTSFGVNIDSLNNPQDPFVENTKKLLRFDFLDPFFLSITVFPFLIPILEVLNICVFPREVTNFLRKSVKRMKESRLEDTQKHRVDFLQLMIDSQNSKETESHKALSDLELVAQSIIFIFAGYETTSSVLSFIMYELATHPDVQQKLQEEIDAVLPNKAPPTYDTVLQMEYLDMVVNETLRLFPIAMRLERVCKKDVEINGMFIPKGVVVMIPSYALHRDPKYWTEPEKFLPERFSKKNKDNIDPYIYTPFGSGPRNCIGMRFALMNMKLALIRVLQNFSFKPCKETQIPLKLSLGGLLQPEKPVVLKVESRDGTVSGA
Chain of Cytochrome P450 2C19 (Homo sapiens) (P33261 whole entry, looked up): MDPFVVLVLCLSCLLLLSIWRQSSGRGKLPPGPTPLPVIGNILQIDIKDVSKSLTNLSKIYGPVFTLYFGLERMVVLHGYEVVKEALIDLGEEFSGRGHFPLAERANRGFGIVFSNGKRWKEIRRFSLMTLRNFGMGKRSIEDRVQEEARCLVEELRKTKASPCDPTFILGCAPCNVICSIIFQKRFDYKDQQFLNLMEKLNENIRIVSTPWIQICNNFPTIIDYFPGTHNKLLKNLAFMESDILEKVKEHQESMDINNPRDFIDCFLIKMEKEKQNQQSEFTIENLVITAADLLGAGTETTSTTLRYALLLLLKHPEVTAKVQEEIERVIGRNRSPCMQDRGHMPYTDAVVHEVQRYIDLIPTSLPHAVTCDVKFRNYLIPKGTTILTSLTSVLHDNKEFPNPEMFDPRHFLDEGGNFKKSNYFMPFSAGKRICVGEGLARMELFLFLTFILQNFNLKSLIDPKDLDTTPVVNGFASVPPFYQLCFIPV
Chain of Cytochrome P450 1A2 (Homo sapiens) (P05177 whole entry, looked up): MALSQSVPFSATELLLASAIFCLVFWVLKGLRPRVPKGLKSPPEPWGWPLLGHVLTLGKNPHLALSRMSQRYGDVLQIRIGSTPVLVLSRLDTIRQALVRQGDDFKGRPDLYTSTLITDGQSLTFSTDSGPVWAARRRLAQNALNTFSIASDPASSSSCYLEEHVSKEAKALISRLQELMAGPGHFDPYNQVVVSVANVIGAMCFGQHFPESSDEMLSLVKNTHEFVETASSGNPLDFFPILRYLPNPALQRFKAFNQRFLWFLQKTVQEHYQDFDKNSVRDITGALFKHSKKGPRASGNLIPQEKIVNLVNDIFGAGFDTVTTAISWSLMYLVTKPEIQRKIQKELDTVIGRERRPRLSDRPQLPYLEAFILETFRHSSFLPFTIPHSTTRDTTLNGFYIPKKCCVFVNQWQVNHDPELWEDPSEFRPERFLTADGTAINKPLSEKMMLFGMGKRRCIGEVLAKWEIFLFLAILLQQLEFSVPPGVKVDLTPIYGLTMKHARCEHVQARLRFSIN
Chain of Nuclear receptor subfamily 1 group I member 2 (Homo sapiens) (O75469 whole entry, looked up): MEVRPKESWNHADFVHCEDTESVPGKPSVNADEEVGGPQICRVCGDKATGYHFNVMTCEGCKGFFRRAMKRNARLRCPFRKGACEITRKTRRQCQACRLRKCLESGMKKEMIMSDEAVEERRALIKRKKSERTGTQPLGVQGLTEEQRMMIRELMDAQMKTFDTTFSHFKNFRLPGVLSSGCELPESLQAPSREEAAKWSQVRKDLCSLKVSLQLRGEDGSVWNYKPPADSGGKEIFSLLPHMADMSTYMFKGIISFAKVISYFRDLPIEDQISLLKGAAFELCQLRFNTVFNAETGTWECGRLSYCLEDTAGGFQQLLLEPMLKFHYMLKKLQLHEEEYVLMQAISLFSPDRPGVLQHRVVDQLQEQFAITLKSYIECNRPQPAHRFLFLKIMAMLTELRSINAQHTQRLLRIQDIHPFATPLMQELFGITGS
Chain of Voltage-gated inwardly rectifying potassium channel KCNH2 (Homo sapiens) (Q12809 whole entry, looked up): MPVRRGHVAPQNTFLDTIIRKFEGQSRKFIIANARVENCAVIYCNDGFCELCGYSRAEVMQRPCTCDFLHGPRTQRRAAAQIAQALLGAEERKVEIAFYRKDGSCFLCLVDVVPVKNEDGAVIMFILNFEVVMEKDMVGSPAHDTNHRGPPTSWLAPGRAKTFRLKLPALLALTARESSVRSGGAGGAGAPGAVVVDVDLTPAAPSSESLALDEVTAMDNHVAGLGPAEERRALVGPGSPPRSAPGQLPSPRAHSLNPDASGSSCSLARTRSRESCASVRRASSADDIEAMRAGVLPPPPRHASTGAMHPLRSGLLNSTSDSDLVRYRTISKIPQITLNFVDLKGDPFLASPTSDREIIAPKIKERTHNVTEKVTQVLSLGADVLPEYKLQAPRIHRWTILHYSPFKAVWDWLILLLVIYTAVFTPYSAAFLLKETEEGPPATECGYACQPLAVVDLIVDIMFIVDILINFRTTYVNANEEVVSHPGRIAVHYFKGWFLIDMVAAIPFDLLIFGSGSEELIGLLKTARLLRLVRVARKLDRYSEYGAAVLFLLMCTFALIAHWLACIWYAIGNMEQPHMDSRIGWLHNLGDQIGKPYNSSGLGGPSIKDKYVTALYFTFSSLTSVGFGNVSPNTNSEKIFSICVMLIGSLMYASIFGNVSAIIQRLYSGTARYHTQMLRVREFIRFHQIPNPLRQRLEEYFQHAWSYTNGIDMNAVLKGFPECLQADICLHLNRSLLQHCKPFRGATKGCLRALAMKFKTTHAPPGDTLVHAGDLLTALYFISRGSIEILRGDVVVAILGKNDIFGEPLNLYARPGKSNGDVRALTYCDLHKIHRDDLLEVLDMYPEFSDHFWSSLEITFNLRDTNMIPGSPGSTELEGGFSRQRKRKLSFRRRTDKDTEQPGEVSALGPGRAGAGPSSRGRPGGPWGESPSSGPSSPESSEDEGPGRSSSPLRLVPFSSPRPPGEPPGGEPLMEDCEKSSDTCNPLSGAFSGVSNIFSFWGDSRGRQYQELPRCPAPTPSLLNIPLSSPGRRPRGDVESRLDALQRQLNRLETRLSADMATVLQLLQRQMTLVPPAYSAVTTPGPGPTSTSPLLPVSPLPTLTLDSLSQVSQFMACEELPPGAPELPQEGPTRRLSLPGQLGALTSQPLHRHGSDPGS
Chain of Nuclear receptor subfamily 1 group I member 2 (Rattus norvegicus) (Q9R1A7 whole entry, looked up): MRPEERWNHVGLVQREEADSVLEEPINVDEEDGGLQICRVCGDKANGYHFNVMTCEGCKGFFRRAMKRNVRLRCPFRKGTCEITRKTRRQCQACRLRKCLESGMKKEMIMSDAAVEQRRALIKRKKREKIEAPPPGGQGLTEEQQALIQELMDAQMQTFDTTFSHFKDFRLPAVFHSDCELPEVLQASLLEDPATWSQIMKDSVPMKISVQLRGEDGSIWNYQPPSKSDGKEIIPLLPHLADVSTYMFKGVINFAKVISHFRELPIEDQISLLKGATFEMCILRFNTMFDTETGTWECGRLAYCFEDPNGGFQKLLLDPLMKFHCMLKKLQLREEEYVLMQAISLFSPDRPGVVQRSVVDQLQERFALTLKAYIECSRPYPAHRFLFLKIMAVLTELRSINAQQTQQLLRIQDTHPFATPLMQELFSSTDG

`CN(C)c1ccc(N=NS(=O)(=O)O)cc1`: the Potency entry in assay [1], in assay [3] and in [10] was “inactive” each time. Besides, the Potency was 33.8 µM (active) in assay [2]; 25 µM (active) in [4]; 21.7 µM (active) in [5]; 7940 nM (active) in assay [6]; 421 nM (active) in [7]; 5.09 µM (active) in assay [8]. The Potency in assay [9] was 9.45 µM (active).

With `CCN=c1cc2oc3cc(NCC)c(C)cc3c(-c3ccccc3C(=O)OCC)c-2cc1C`, the Potency in assay [1] is 27.3 µM (active); in assay [2], 965 nM (active) and 611 nM (active); in assay [3] it was 43.1 µM (active) and 48.6 µM (active); in [4], 2.72 µM (active) and 7.7 µM (active); in assay [5], 2.42 µM (active) and 1.72 µM (active); in [6], 17.8 µM (active) and 20 µM (active). The Potency was 7.94 µM (active) and 10 µM (active) in assay [7]; 7.94 µM (active) and 12.6 µM (active) in assay [8]; 2.45 µM (active) and 2.19 µM (active) in assay [10]; 999 nM (active) and 2 µM (active) in assay [11]. Further, the Potency entry in assay [9] was “inactive”.

As to `CN(Cc1cc(Br)cc(Br)c1N)C1CCCCC1`, the Potency entry in [1], in assay [2], in [3], in [4] and in [11] was “inactive” in each case. Moreover, the Potency in assay [5] is 13.3 µM (active); in assay [13] it was 14.1 µM (active); in assay [14] it was 8.91 µM (active); in assay [6], 7.8 nM (active); in assay [7] it was 4360 nM (active); in assay [9] it was 32.3 µM (active). In addition, the Potency in assay [10] was 10.7 µM (active). Further, in [12], the max activation is -3.03%.

On to `CCC1(c2cnc[nH]2)Cc2ccccc2C1`, for which the Potency entry in assay [1], in [2], in assay [3], in assay [4], in [5] and in assay [10] was “inactive” throughout. For the same compound, the Potency in assay [6] was 977 nM (active); in assay [7], 977 nM (active); in [8], 1.55 µM (active); in [9] it was 8.12 µM (active).

`CCCCN(C)C`: the Potency entry in [1], in assay [2], in [3], in assay [4], in [5] and in [6] was “inactive” each time. Further, the Potency entry in assay [7], in assay [8], in assay [9], in [10] and in assay [11] was “inactive” in each case.

As for `CCCCCCCCCCCCCc1ccccc1`, the Potency entry in assay [1], in assay [2], in [3], in assay [4], in [5] and in [6] was “inactive” throughout. The Potency result in [7], in assay [8], in assay [9] and in [11] was “inactive” each time.

For `C=C/C=C/C=C/CCCCC`, in assay [1], the caspase activation is -0.0295% [at 19 µM]. The activity change, negative = cytotoxicity in [2] is -1.73% [at 19 µM]; in assay [4], -1.07% [at 19 µM]. Also, the caspase-3/7 activation in [3] was 0.387% [at 19 µM]. In assay [5], the activation is 9.15% [at 19 µM]. Also, the activity change, negative = inhibition was -25.6% [at 23.6 µM] in assay [6], -9.41% [at 23.6 µM] in assay [9] and -12.1% [at 15.8 µM] in assay [10]. In addition, the Potency in assay [8] and in assay [11] was 16.9 µM (active) throughout.

For the compound `CC1(C)COCN1`, the Potency entry in assay [1], in [2], in assay [3], in assay [4], in [5] and in [6] was “inactive” in each case. Also, the Potency result in [7], in [8], in assay [10] and in assay [11] was “inactive” each time.

On to `S=C(SSSSSSC(=S)N1CCCCC1)N1CCCCC1`, for which the caspase activation in [1] was 0.0321% [at 19 µM]. Also, the Potency in assay [2] was 7.56 µM (active); in [8], 7.83 µM (active). For the same compound, in [3], the caspase-3/7 activation was 1.75% [at 19 µM]. Besides, the activity change, negative = cytotoxicity in assay [4] was 7.87% [at 19 µM]. Besides, the activation in [5] was 19.2% [at 19 µM]. Also, the activity change, negative = inhibition in assay [6] is -19.3% [at 23.6 µM]; in [10] it was -18.7% [at 15.8 µM].

As to `CCCCCCCC(=O)OCC`, the Potency entry in assay [1], in assay [2], in assay [3], in [4], in assay [5] and in [6] was “inactive” each time. The Potency entry in [7], in [8], in assay [9], in assay [10] and in [11] was “inactive” in each case.
